# This is a sample that favours compounds with a hit; in the whole collection about 9% have one here.
# HPGD inh: inhibitors of human 15-hydroxyprostaglandin dehydrogenase (HPGD) | purified HPGD, NADH fluorescence kinetic, PGE2 substrate | Potency, µM, for the others: at the highest dose activity change, negative = inhibition, most hits filed as inhibitors | hit rate 4.3% among 150,000; further: potency means the concentration at half of the fitted maximal effect
# Target sequence (P15428 whole entry, looked up): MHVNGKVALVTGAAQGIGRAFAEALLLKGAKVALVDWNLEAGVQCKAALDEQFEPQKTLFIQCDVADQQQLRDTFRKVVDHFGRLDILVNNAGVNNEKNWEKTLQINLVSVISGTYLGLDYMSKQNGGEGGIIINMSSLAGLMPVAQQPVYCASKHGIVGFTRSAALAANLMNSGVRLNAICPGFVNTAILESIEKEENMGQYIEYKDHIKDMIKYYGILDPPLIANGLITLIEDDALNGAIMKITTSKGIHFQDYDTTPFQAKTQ
#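 NADH formation kinetics: reaction with 30 uM PGE2 and 1 mM NAD+ (final), 20 nM enzyme, Tris-HCl pH 8 with Tween 20, after 15 min compound preincubation at room temperature. Fluorescence change, last versus first of five reads.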
# IMPase inh: membrane-permeable compound that blocks inositol monophosphatase | P97697 | CHO-M1 cells, IP1 accumulation, HTRF TR-FRET ratio | inhibition (IP1 accumulation), % at 46.1 µM | 120,000 tested, under 10 active; active means well fitted curve in the direction sought with a large enough effect in the signal ratio, not every such curve was filed as active; inconclusive means small, poorly fitted or top-dose-only effect, or a change in a side signal; inactive means no such curve, though single readings can be large or run the other way; the % refers to the signal ratio;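 further: cells stimulated with carbachol in lithium chloride buffer; plate controls were DMSO basal wells for no effect and reference inhibitor wells for full effect; higher means more IMPase inhibition seen as more IP1 and lower FRET ratio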
# Target sequence (P97697 whole entry, looked up): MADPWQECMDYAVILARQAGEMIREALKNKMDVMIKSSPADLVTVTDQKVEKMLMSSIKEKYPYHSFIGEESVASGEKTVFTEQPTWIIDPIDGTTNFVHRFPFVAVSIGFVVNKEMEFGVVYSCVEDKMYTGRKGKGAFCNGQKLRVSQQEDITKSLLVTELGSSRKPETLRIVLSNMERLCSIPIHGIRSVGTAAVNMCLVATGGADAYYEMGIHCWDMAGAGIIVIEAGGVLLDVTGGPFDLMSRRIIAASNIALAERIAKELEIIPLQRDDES
#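 CHO-M1 cells (CHO stably expressing M1 receptor), compound up to 46 uM final, stimulated with carbachol (50 uM as added) in buffer with 50mM LiCl, pH 7.4, 30 min at 37C. Cytosolic IP1 read by TR-FRET; AC50 from Hill fits.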
# ALDH1A1 block: inhibitors of human aldehyde dehydrogenase 1A1. AID 1030. hit rate 7.3% among 220,000. Potency, µM (doses to about 75.3 µM), without a hit: top-dose activity, negative = inhibition, usual class: inhibitors. Purified ALDH1A1, NADH fluorescence, propionaldehyde substrate. P00352;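 further: potency means the concentration at half of the fitted maximal effect; plate controls were no enzyme wells and a reference inhibitor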
# * hit, by the source's call; ? = inconclusive; · = no result given; [ ] = another dose, or the depositor's remark. Unless noted, the call rests on the fitted dose curve; in most records, active means well fitted inhibition curve with a large enough effect (not every such curve was filed as active); inconclusive means small, poorly fitted or top-dose-only effect, or another doubt; inactive means no such curve, though single readings can be large or run the other way. Unless noted, on the % scale 0 is the no-effect control and ±100 the full control effect.
SMILES,HPGD inh,IMPase inh,ALDH1A1 block
FC(F)(F)c1cc(CN2CC3(CCNCC3)C2)cc(C(F)(F)F)c1,-9%,·,-1%
OC[C@H]1O[C@@H]2O[C@H]3[C@H](O)[C@@H](O)[C@@H](O[C@H]4[C@H](O)[C@@H](O)[C@@H](O[C@H]5[C@H](O)[C@@H](O)[C@@H](O[C@H]6[C@H](O)[C@@H](O)[C@@H](O[C@H]7[C@H](O)[C@@H](O)[C@@H](O[C@H]8[C@H](O)[C@@H](O)[C@@H](O[C@H]1[C@H](O)[C@H]2O)O[C@@H]8CO)O[C@@H]7CO)O[C@@H]6CO)O[C@@H]5CO)O[C@@H]4CO)O[C@@H]3CO,-9%,·,?
COc1ccccc1CN(CC(=O)NCc1ccco1)C(=O)CNS(=O)(=O)c1ccc(C)cc1,3%,5,22µM*
Cc1ccc(N(Cc2cc(=O)[nH]c3ccccc23)C(=O)c2ccco2)cc1,-22%,-3,?
COc1ccccc1C(=O)NCCC(=O)N1CC(=O)Nc2ccccc21,-20%,-6,7%
CC(C)OC(=O)c1c(NC(=O)CCC(=O)O)sc2c1CCCCC2,-4%,·,-7%
Cc1cccc(Nc2nc(-c3ccc4c(c3)OCCO4)cs2)c1,-8%,-2,20µM*
O=c1[nH]c2c(s1)C(c1ccco1)C1C3CCC(C3)C1S2 (stereo not given),-28%,6,13µM*
O=C(CCC(=O)NNC(=O)Nc1ccc(Cl)cc1)NCc1ccccc1,0%,6,13%
CCOC(=O)c1ccc(NC(=S)NC2CCCC2)cc1,-1%,·,1%
O=C(CSC1=NCCS1)NC(c1ccccc1)c1ccccc1,-6%,·,-3%
Cc1cccc(-n2c(SCC(=O)NCc3ccco3)nc3ccccc3c2=O)c1,-7%,0,0%
COc1ccc(NS(=O)(=O)c2cc(C(=O)O)ccc2C)cc1,-7%,-4,3%
O=C(COC(=O)CCSc1ccccc1Cl)NCc1ccco1,·,·,-1%
Cc1cccc(NC(=O)c2ccc(-c3ccccc3[N+](=O)[O-])o2)c1,·,·,2.2µM*
O=C(COC(=O)c1ccccn1)Nc1ccccc1Cl,-2%,-1,22µM*
O=C(NN1C(=O)C2C3CCC(O3)C2C1=O)c1ccco1 (stereo not given),6%,·,1%
N#CC(C#N)=C(N)/C(C#N)=C/c1ccc2[nH]ccc2c1,·,·,13µM*
CCc1ccc(N2CC(C(=O)Nc3cc(C)ccc3F)CC2=O)cc1 (stereo not given),-7%,1,-1%
c1ccc(Nc2cccc(Nc3ccccc3)c2)cc1,8%,·,?
Cc1cc(C)c(O)c(-c2cc(C(=O)NCc3ccccc3)[nH]n2)c1,-13%,-2,?
CC(=O)Oc1cccc(N2C(=O)C3CC=CCC3C2=O)c1 (stereo not given),-3%,2,4%
COc1cccc(NC(=O)CN2CCSc3ccccc32)c1,·,·,19µM*
CCO/C(C)=N/n1c2nc3ccccc3nc2c2c(=O)n(CC(C)C)c(C)nc21,-15%,0,25µM*
Cc1ccccc1N(CC(=O)NCc1ccncc1)S(C)(=O)=O,-6%,-1,0%
SMILES,HPGD inh,IMPase inh,ALDH1A1 block
N#Cc1nc(COc2ccc(Cl)cc2)oc1N1CCCCCC1,?,47,?
O=C(Nc1cnccn1)c1csc2ccccc12,-21%,-9,?
O=C(Oc1cccc([N+](=O)[O-])c1)c1cc(-c2ccccc2)nc2ccccc12,-12%,3,-5%
CCOc1ccc2nc(SCC(=O)NCc3ccco3)sc2c1,22µM*,7,-3%
Cc1ccc(CNC(=O)CSc2ccc(-c3ccco3)nn2)cc1,-24%,-10,14µM*
CCCOc1c(Br)cc(C(N)=O)cc1OCC,·,·,9%
COc1ccc(NC(=O)CN2CCN(Cc3ccc4c(c3)OCO4)CC2)cc1OC,-4%,3,?
Cc1ccc2cc(C#N)c(SCC(=O)NCC3CCCO3)nc2c1 (stereo not given),-23%,?,-10%
COc1cccc(-c2cncnc2Nc2ccc(F)cc2)c1,·,·,-12%
CC(C)c1ccc(NC(=O)c2ccc(NS(C)(=O)=O)cc2)cc1,·,·,-5%
C/C(CC(=O)Nc1ccc(Cl)c(Cl)c1)=N\NC(=O)C(=O)N1CCCCC1,·,·,0%
CCOC(=O)c1cc(NC(=O)c2ccoc2C)cc(C(=O)OCC)c1,-22%,11,6.3µM*
O=C(Nc1c2c(nc3ccccc13)CCCC2)c1ccccc1Cl,-9%,?,6%
Cc1c(NC(=O)OCCSc2nc(N(C)C)nc(N(C)C)n2)sc(=S)n1C,-9%,-1,7%
Cc1nn(-c2ccccc2)c(C)c1NC(=O)Cc1cccs1,16µM*,·,-4%
Cc1ccccc1C(=O)NC(=S)Nc1ccccc1C(F)(F)F,-7%,-1,13µM*
CNC(=O)C1C2C=CC3(O2)C1C(=O)N(CCOC)C3C(=O)NCc1ccc(OC)cc1 (stereo not given),-5%,0,10%
Cc1cc(C)cc(N(CC(=O)Nc2ccccc2-c2ccccc2)S(=O)(=O)c2ccccc2)c1,10µM*,-14,-3%
O=C(Nc1ccc(N2CCOCC2)cc1)c1cccnc1,-16%,17,2%
CCCn1c2ccccc2c2nnc(SCC(=O)OC)nc21,·,0,14µM*
CCOc1ccc(OCc2ccc(C(=O)OCc3ccccn3)o2)cc1,25µM*,4,?
Nn1c(SCC(=O)Nc2ccc3c(c2)OCO3)nnc1-c1cccc(Cl)c1,-6%,-7,3%
O=C(NC1CCCc2ccccc21)C1CCC(CNc2c(N3CCOCC3)c(=O)c2=O)CC1 (stereo not given),-16%,1,3%
O=C(O)CCc1nc(-c2ccccc2)c(-c2ccccc2)o1,?,1[20.6 µM],-2%[13.5 µM]
Cc1cccc(-c2nnc(SCc3nc4ccccc4[nH]3)n2Cc2ccco2)c1,·,-18,16%
SMILES,HPGD inh,IMPase inh,ALDH1A1 block
COc1cc(C(=O)NC(=S)Nc2ccc([N+](=O)[O-])cc2)cc(OC)c1OC,-14%,·,?
CCOc1ccc2nc(Cl)c(C3CC(c4ccc(C)cc4)=NN3C(=O)CCCC(=O)O)cc2c1 (stereo not given),·,8,·
O=C(Nc1ccc(Cl)cc1)N1CCCN(Cc2ccc(F)cc2)C1,25µM*,6,4%
Cc1occc1-c1nnc(SCC(=O)Nc2ccccc2)n1CCc1ccccc1,-2%,0,4%
Cc1ccc(NS(=O)(=O)c2cc(C(=O)NCc3ccccn3)ccc2Cl)cc1,-7%,-11,11%
Cc1ccc(C2CC(=O)Oc3c(C(C)C)ccc(C)c32)cc1 (stereo not given),-1%,·,5%
Cc1nc(SCC(=O)NCc2ccco2)c2c(=O)n(C)c(=O)n(CC(C)C)c2n1,·,·,0%
Cc1cc2nc(/C=C/c3nc4cc(C)c(C)cc4[nH]3)[nH]c2cc1C,·,·,-3%
CC(=O)Nc1ccc(C(=O)OCC(=O)Nc2ccc(N3CCOCC3)cc2)cc1,·,·,18µM*
COc1ccc(NC(=O)CSc2ncnc3c2cnn3Cc2ccccc2)cc1,-28%,2,-26%
N[C@@H](Cc1ccccc1)c1nnc(SCc2ccccc2Cl)o1,28µM*,2,?
CCOC(=O)CSc1nc(N2CCOCC2)c2c(c1C#N)CC(C)(C)N(C)C2,·,9,18µM*
CC1CCCCN1C(=O)CSc1nnc(-c2ccccc2Cl)o1 (stereo not given),·,7,·
Cc1cccc(OCC(=O)N/N=C2/SCC(=O)N2Cc2ccco2)c1,·,·,11%
S=C(NCc1ccc(Cl)cc1)Nc1ccccc1,18µM*,·,-6%
O=C1CN(C(=O)COC(=O)CCSc2ccccc2Cl)c2ccccc2N1,18µM*,-2,14µM*
CC(C)Oc1ccccc1-c1nc(SCC(=O)O)n[nH]1,-8%,6,6%
Cc1nc(N)sc1C(=O)NN,·,·,25µM*

# Assay outcomes deposited in PubChem by National Center for Advancing Translational Sciences (NCATS).
